Data: PubChem BioAssay AID1259423 (Fisher Drug Discovery Resource Center, 2018)
“And” between values parts separate entries of the source, which are not always exact repeats. Identical values can stand only once. In all, about 270,000 compounds went through this assay and about 410 (0.15%) were called active. Rule as the data show it: active = activation above about 40%; inactive = the rest, inconclusive results apart. Only a selection was taken, and actives are over-represented in it overall. More than one record can exist for a structure, and the calls need not agree.

Test system: Aedes aegypti neuropeptide Y-like receptor 7 (NPYLR7)
Experiment: agonists of mosquito NPYLR7 receptor, primary screen, cell-based, Aedes aegypti, calcium fluorescence, mosquito biting behavior (AID 1259423);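 also: 0% = vehicle and 100% = reference agonist at the receptor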
Conditions: HEK293T NPYLR7/Galpha15, GCaMP6s calcium fluorescence, at 10 µM, stronger effect = higher value
[1] = measured here: Max-Min RFU normalised activation

For CCc1nc2ccc(C(=O)N(C)Cc3ccco3)cn2c1N(C)CCC(C)C, the activation was -5.57% (inactive) and the activation [1] was -12.5%.
In the case of CC1CCC(C(C)C)C(OCC(O)CN2CCN(CCO)CC2)C1 (stereo unspecified), the activation is reported as 0.73% (inactive) and the activation [1] is reported as 22.3%.
O=C1NC(c2ccc3c(c2)OCO3)C(C(=O)c2ccccc2)C(O)(C(F)(F)F)N1 (stereo unspecified) was tested, and the activation was 42.8% (active) and the activation [1] was 72%.
CCC(C)(NC(=O)C1Cc2ccccc2O1)c1nccs1 (stereo unspecified) was tested, and the activation was -1.24% (inactive) and the activation [1] was -2.94%.
In the case of O=C(Nc1cccc(Cl)c1)c1cn(CC2CCCO2)cc2c(=O)n(-c3ccccc3)nc1-2 (stereo unspecified), the activation is reported as 6.66% (inactive) and the activation [1] is reported as 6.45%.
In the case of CCn1c(N2CCN(Cc3cccc4ccccc34)CC2)nc2c1c(=O)[nH]c(=O)n2C, the activation is reported as 1.95% (inactive) and the activation [1] is reported as 4.2%.
With COc1ccc(C(=O)C=Cc2ccc(F)c(F)c2)cc1F the activation was 2.38% (inactive) and the activation [1] was -4.33%.
Fc1ccccc1-c1noc2c1CN(Cc1cccn1-c1ncccn1)CC2 was tested, and the activation was 8.24% (inactive) and the activation [1] was 5.36%.
With CCCC(C(=O)OCCN(CC)CC)(c1ccccc1)c1ccccc1 the activation was 3.25% (inactive) and -1.52% (inactive) and 68.5% (active) and the activation [1] was -42.8% and -5.9% and 58.4%.
With O=C(O)C1CC2CCCC(C1)C2=O (stereo unspecified) the activation was 2.14% (inactive) and the activation [1] was 1.09%.
With N#CCc1nc2ncc(Br)cc2[nH]1 the activation was -4.5% (inactive) and the activation [1] was -5.31%.
Cc1c(F)cccc1C(=O)N1CCOC(c2ccccc2)C1 (stereo unspecified) was tested, and the activation was 0.877% (inactive) and the activation [1] was -1.3%.
For Brc1ccc2nc(-c3ccccc3)c(NC3CCCCC3)n2c1, the activation was -4.85% (inactive) and the activation [1] was 5.22%.
With O=c1[nH]c(Cn2nnc3ccccc3c2=O)nc2ccccc12 the activation was -3.31% (inactive) and the activation [1] was -3.64%.
CCCCNc1ncnc2sc3c(c12)CCC(C)C3 (stereo unspecified) was tested, and the activation was 1.78% (inactive) and the activation [1] was 2.41%.
O=C(NC1Cc2ccccc2C1)c1ccc(-c2cc(-c3cccc(C(F)(F)F)c3)n[nH]2)cc1 was tested, and the activation was 25.1% (inactive) and the activation [1] was 16.8%.
For COc1cccc(CSc2nnc(CNC(=O)Nc3cc(OC)cc(OC)c3)n2-c2ccc([N+](=O)[O-])cc2)c1, the activation was 22.3% (inactive) and the activation [1] was 16.8%.
With CCc1nc2c(OCC=C(C)C)cccn2c1N(C)C(=O)c1ccco1 the activation was 6.84% (inactive) and the activation [1] was -5.05%.
In the case of CC1CN(c2ccc(/C=C(\C#N)c3nc4ccccc4[nH]3)o2)CC(C)O1 (stereo unspecified), the activation is reported as 81.4% (active) and the activation [1] is reported as 110%.
In the case of O=C(Nc1ccc(N2CCC(Cc3ccccc3)CC2)c(C(=O)NCc2ccc(F)cc2)c1)c1cccc([N+](=O)[O-])c1, the activation is reported as -3.24% (inactive) and the activation [1] is reported as 7.02%.
In the case of CCc1ccc(C2C(C#N)C(=N)SC(=N)C2C#N)cc1 (stereo unspecified), the activation is reported as 0.645% (inactive) and the activation [1] is reported as -2.49%.
COc1cc(/C=C2/C(=O)N(c3ccc(Cl)c(Cl)c3)N=C2C)cc(Br)c1O was tested, and the activation was -1.16% (inactive) and the activation [1] was 5.59%.
In the case of CCOc1ccc(C(=O)Nc2sc3c(c2-c2nc4ccccc4s2)CCN(C)C3)cc1, the activation is reported as 105% (active) and the activation [1] is reported as 107%.
CCOc1ccc(N2CC(NC(=O)Nc3ncccc3C)CC2=O)cc1 (stereo unspecified) was tested, and the activation was 2.56% (inactive) and the activation [1] was -0.89%.
With CCOC(=O)Cc1csc(=Nc2ccc(OC)cc2)n1CCO the activation was -15.9% (inactive) and the activation [1] was -20.5%.
Cc1nc2ccccc2c(=O)n1N=Cc1ccc(OCc2ccccc2)cc1 was tested, and the activation was -6.32% (inactive) and the activation [1] was -12.4%.
Clc1cccc2ccc(CN3CCn4cncc4C3)nc12 was tested, and the activation was 133% (active) and the activation [1] was 113%.
Cc1cccc(C(=O)O/N=C\c2ccc(Br)cc2)c1 was tested, and the activation was 0.973% (inactive) and the activation [1] was 3.02%.
CC1=C(C(=O)Nc2ccccc2)C(c2ccc3c(c2)OCO3)NC(=S)N1 (stereo unspecified) was tested, and the activation was 4.23% (inactive) and the activation [1] was 8.09%.
COc1ccc(-c2nc(NC(=O)C3CCCC3)sc2C)cc1 was tested, and the activation was -2.08% (inactive) and the activation [1] was 2.65%.
For O=C1CCC(C(=O)N(Cc2ccc(F)cc2)C2CC2)=NN1c1ccccc1, the activation was 2.48% (inactive) and the activation [1] was 1.4%.
In the case of O=C(Cc1cnn(-c2ccccc2)n1)N1CCCCCCC1, the activation is reported as 10.9% (inactive) and the activation [1] is reported as 7.94%.
In the case of C/C=C\COC1CCCN(C(=O)COc2ccc(Cl)cc2)C1 (stereo unspecified), the activation is reported as -4.16% (inactive) and the activation [1] is reported as -5.2%.
For CCCCNC(=O)c1c(C)c(C(=O)OCC)n(C)c1C, the activation was -1.79% (inactive) and the activation [1] was 26.8%.
CC1CNC(=O)CCN1Cc1ccc2cccc(Cl)c2n1 (stereo unspecified) was tested, and the activation was 8.75% (inactive) and the activation [1] was 6.16%.
With COc1ccc(CC(=O)N(Cc2nc3cc(Cl)ccc3o2)C2CCCC2)cc1OC the activation was 4.51% (inactive) and the activation [1] was -5.03%.
For CC(=O)N1CCC(C(=O)N2CCCC(C(=O)c3ccc(C(F)(F)F)cc3)C2)CC1 (stereo unspecified), the activation was 0.616% (inactive) and the activation [1] was -1.09%.
COC(=O)Cn1cc(C=C(C#N)C(=O)NCCc2c[nH]c3ccccc23)c2ccccc21 was tested, and the activation was 1.04% (inactive) and the activation [1] was 1.01%.
For CCn1c(C2CCN(CCC3=C(C)CCCC3(C)C)CC2)nn(C)c1=O, the activation was 14.4% (inactive) and the activation [1] was 4.06%.
In the case of O=C(NC1COC2(CCCCC2)C1)c1ccco1 (stereo unspecified), the activation is reported as -4.17% (inactive) and the activation [1] is reported as -7.46%.
Cc1cnccc1N1CCCN(C(=O)[C@H](N)CC(C)C)CC1 was tested, and the activation was 8.21% (inactive) and the activation [1] was 7.83%.
In the case of CC(C)N(CC1CCC(=O)N1)C(=O)c1cc(Cl)c[nH]c1=O (stereo unspecified), the activation is reported as -1.21% (inactive) and the activation [1] is reported as -6.03%.
Cc1ccc(CN(CCN2CCOCC2)CC(O)c2ccccc2)s1 (stereo unspecified) was tested, and the activation was 1.67% (inactive) and the activation [1] was 15.8%.
For Cc1csc(=O)n1CCC(=O)OC(C)C(N)=O (stereo unspecified), the activation was 1.77% (inactive) and the activation [1] was 0.428%.
With CCN1C(=O)CSC1=C(C#N)C(N)=O the activation was 4.07% (inactive) and the activation [1] was -0.252%.
For Cc1ccn(-c2ccc(NC3CC4CCC3O4)nn2)n1 (stereo unspecified), the activation was 7.09% (inactive) and the activation [1] was 3.85%.
For Cn1nc(C(=O)N2CCCC(COc3ccccc3F)C2)ccc1=O (stereo unspecified), the activation was 11.1% (inactive) and the activation [1] was 4.67%.
With Cc1c(CN2CCn3cncc3C2)c(=O)n(-c2ccccc2)n1C the activation was 20.8% (inactive) and the activation [1] was 15.6%.
